Experimental data: PubChem BioAssay AID1159580 (chemical genetic matrix, 2015)
In all, about 5,500 compounds went through this assay and about 2,000 (36%) were called active. Inconclusive results (about 18%) are left out. Cut-off read from the data, not from the text of the source: active = normalized growth mostly below about 0.91 (no sharp cut-off); inconclusive = no clear call, values can overlap the other calls; inactive = mostly above about 0.92. This is one part of the list.

Assay: chemical genetic growth profiling, strain panel (AID 1159580);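 note: tested at 20 µM; growth read once vehicle control cultures reached saturation at 30 °C; 1 = growth at the plate median or of vehicle wells; lower values mean less growth of the strain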
Conditions: growth OD

Measured: normalized growth

CNNC
inactive: S. cerevisiae deletion strains, locus YJR075W, strain HOC1, stronger effect = lower value 1.02 | S. cerevisiae deletion strains, locus YKL009W, strain mrt4, stronger effect = lower value 0.981 | S. cerevisiae deletion strains, locus YKL068W, stronger effect = lower value 1.01 | S. cerevisiae deletion strains, locus YKL085W, strain MDH1 (second series), stronger effect = lower value 1.01 | S. cerevisiae deletion strains, locus YKL085W, strain MDH1, stronger effect = lower value 1.01 | S. cerevisiae deletion strains, locus YKL160W, strain elf1, stronger effect = lower value 0.99 | S. cerevisiae deletion strains, locus YKL190W, strain CNB1, stronger effect = lower value 1.02 | S. cerevisiae deletion strains, locus YKR001C, strain vps1, stronger effect = lower value 1.01 | S. cerevisiae deletion strains, locus YKR026C, strain gcn3, stronger effect = lower value 1.02 | S. cerevisiae deletion strains, locus YKR091W, strain srl3, stronger effect = lower value 1.02 | S. cerevisiae deletion strains, locus YLL001W, strain dnm1, stronger effect = lower value 1.02 | S. cerevisiae deletion strains, locus YLL026W, stronger effect = lower value 1 | S. cerevisiae deletion strains, locus YLL041C, strain sdh2, stronger effect = lower value 1.02 | S. cerevisiae deletion strains, locus YLR027C, strain aat2, stronger effect = lower value 1.01 | S. cerevisiae deletion strains, locus YLR039C, strain RIC1, stronger effect = lower value 1.09 | S. cerevisiae deletion strains, locus YLR058C, strain SHM2, stronger effect = lower value 1.02 | S. cerevisiae deletion strains, locus YLR102C, strain apc9, stronger effect = lower value 0.998 | S. cerevisiae deletion strains, locus YLR221C, strain rsa3, stronger effect = lower value 1.01 | S. cerevisiae deletion strains, locus YLR258W, strain gsy2, stronger effect = lower value 1.01 | S. cerevisiae deletion strains, locus YLR262C, strain YPT6 (second series), stronger effect = lower value 1.01 | S. cerevisiae deletion strains, locus YLR262C, strain YPT6, stronger effect = lower value 1.09 | S. cerevisiae deletion strains, locus YLR268W, strain sec22, stronger effect = lower value 1.02 | S. cerevisiae deletion strains, locus YLR320W, strain mms22, stronger effect = lower value 1.01 | S. cerevisiae deletion strains, locus YLR330W, strain CHS5, stronger effect = lower value 1.02 | S. cerevisiae deletion strains, locus YLR342W, strain FKS1 (second series), stronger effect = lower value 1.01 | S. cerevisiae deletion strains, locus YLR342W, strain FKS1, stronger effect = lower value 1.01 | S. cerevisiae deletion strains, locus YLR357W, strain rsc2, stronger effect = lower value 0.986 | S. cerevisiae deletion strains, locus YLR370C, strain arc18, stronger effect = lower value 1.01 | S. cerevisiae deletion strains, locus YLR371W, strain rom2, stronger effect = lower value 1 | S. cerevisiae deletion strains, locus YLR384C, strain iki3, stronger effect = lower value 1.01 | S. cerevisiae deletion strains, locus YLR418C, strain cdc73, stronger effect = lower value 0.997 | S. cerevisiae deletion strains, locus YML016C, strain PPZ1, stronger effect = lower value 1.02 | S. cerevisiae deletion strains, locus YML032C, strain rad52, stronger effect = lower value 0.97 | S. cerevisiae deletion strains, locus YML120C, strain ndi1, stronger effect = lower value 1.03 | S. cerevisiae deletion strains, locus YML124C, strain tub3, stronger effect = lower value 1.01 | S. cerevisiae deletion strains, locus YMR058W, strain fet3, stronger effect = lower value 1.01 | S. cerevisiae deletion strains, locus YMR078C, strain ctf18, stronger effect = lower value 0.994 | S. cerevisiae deletion strains, locus YMR125W, strain sto1, stronger effect = lower value 1 | S. cerevisiae deletion strains, locus YMR129W, stronger effect = lower value 0.999 | S. cerevisiae deletion strains, locus YMR205C, strain PFK2, stronger effect = lower value 1.02 | S. cerevisiae deletion strains, locus YMR223W, strain ubp8, stronger effect = lower value 1 | S. cerevisiae deletion strains, locus YMR231W, strain pep5, stronger effect = lower value 1.01 | S. cerevisiae deletion strains, locus YMR263W, strain SAP30, stronger effect = lower value 1.03 | S. cerevisiae deletion strains, locus YMR307W, strain GAS1, stronger effect = lower value 1.04 | S. cerevisiae deletion strains, locus YNL067W, strain RPL9B, stronger effect = lower value 1.03 | S. cerevisiae deletion strains, locus YNL071W, strain lat1, stronger effect = lower value 0.989 | S. cerevisiae deletion strains, locus YNL128W, strain TEP1, stronger effect = lower value 1.03 | S. cerevisiae deletion strains, locus YNL153C, strain GIM3, stronger effect = lower value 1.03 | S. cerevisiae deletion strains, locus YNL209W, strain ssb2, stronger effect = lower value 1.01 | S. cerevisiae deletion strains, locus YNL233W, strain BNI4, stronger effect = lower value 1.03 | S. cerevisiae deletion strains, locus YNL248C, strain rpa49, stronger effect = lower value 1.03 | S. cerevisiae deletion strains, locus YNL250W, strain rad50, stronger effect = lower value 0.997 | S. cerevisiae deletion strains, locus YNL271C, strain bni1, stronger effect = lower value 1.01 | S. cerevisiae deletion strains, locus YNL298W, strain CLA4, stronger effect = lower value 0.994 | S. cerevisiae deletion strains, locus YNL307C, strain MCK1, stronger effect = lower value 0.998 | S. cerevisiae deletion strains, locus YNL322C, strain KRE1 (second series), stronger effect = lower value 1.02 | S. cerevisiae deletion strains, locus YNL322C, strain KRE1, stronger effect = lower value 1.03 | S. cerevisiae deletion strains, locus YNR049C, strain mso1, stronger effect = lower value 1 | S. cerevisiae deletion strains, locus YNR052C, strain pop2, stronger effect = lower value 0.994 | S. cerevisiae deletion strains, locus YOL006C, strain TOP1, stronger effect = lower value 1.08 | S. cerevisiae deletion strains, locus YOL012C, strain htz1 1.09 | S. cerevisiae deletion strains, locus YOL147C, strain pex11, stronger effect = lower value 0.995 | S. cerevisiae deletion strains, locus YOR001W, strain rrp6, stronger effect = lower value 1.02 | S. cerevisiae deletion strains, locus YOR061W, strain CKA2, stronger effect = lower value 1.02 | S. cerevisiae deletion strains, locus YOR069W, strain VPS5, stronger effect = lower value 1.01 | S. cerevisiae deletion strains, locus YOR070C, strain gyp1, stronger effect = lower value 1.01 | S. cerevisiae deletion strains, locus YOR080W, strain dia2, stronger effect = lower value 0.99 | S. cerevisiae deletion strains, locus YOR083W, strain WHI5, stronger effect = lower value 1.01 | S. cerevisiae deletion strains, locus YOR106W, strain vam3, stronger effect = lower value 1.02 | S. cerevisiae deletion strains, locus YOR136W, strain idh2, stronger effect = lower value 0.994 | S. cerevisiae deletion strains, locus YOR144C, strain elg1, stronger effect = lower value 1 | S. cerevisiae deletion strains, locus YOR184W, strain ser1, stronger effect = lower value 1 | S. cerevisiae deletion strains, locus YOR265W, strain rbl2, stronger effect = lower value 1.02 | S. cerevisiae deletion strains, locus YOR270C, strain vph1, stronger effect = lower value 1.1 | S. cerevisiae deletion strains, locus YOR290C, strain snf2, stronger effect = lower value 1.03 | S. cerevisiae deletion strains, locus YOR316C, strain cot1, stronger effect = lower value 1.01 | S. cerevisiae deletion strains, locus YPL051W, strain arl3, stronger effect = lower value 1 | S. cerevisiae deletion strains, locus YPL055C, strain LGE1, stronger effect = lower value 1.06 | S. cerevisiae deletion strains, locus YPL078C, strain atp4, stronger effect = lower value 1.01 | S. cerevisiae deletion strains, locus YPL106C, strain sse1, stronger effect = lower value 1 | S. cerevisiae deletion strains, locus YPL240C, strain hsp82, stronger effect = lower value 1.01 | S. cerevisiae deletion strains, locus YPL241C, strain CIN2, stronger effect = lower value 1.02 | S. cerevisiae deletion strains, locus YPR119W, strain clb2, stronger effect = lower value 1 | S. cerevisiae deletion strains, locus YPR141C, strain kar3, stronger effect = lower value 1.01 | S. cerevisiae deletion strains, locus YPR163C, strain tif3, stronger effect = lower value 0.994 | S. cerevisiae deletion strains, locus YPR167C, strain met16, stronger effect = lower value 1 | S. cerevisiae deletion strains, strain wtn01, stronger effect = lower value 1.02 | S. cerevisiae strains, strain wild type, stronger effect = lower value 1.01
